# Screening results as filed in PubChem.
# RORg inh = qHTS for inhibitors of ROR gamma transcriptional activity; Nuclear receptor ROR-gamma (Mus musculus), P51450; Drosophila S2 Gal4-RORgamma UAS-luciferase reporter, 20 h; Potency, µM (series often up to 53.6 µM), for the others: top-dose activity change, negative = inhibition, most hits filed as inhibitors; 310,000 compounds, 5.4% hits; also: nearly all actives have a fitted effect of over 60% in size
# Target sequence (P51450 whole entry, looked up, the tested form may be a part): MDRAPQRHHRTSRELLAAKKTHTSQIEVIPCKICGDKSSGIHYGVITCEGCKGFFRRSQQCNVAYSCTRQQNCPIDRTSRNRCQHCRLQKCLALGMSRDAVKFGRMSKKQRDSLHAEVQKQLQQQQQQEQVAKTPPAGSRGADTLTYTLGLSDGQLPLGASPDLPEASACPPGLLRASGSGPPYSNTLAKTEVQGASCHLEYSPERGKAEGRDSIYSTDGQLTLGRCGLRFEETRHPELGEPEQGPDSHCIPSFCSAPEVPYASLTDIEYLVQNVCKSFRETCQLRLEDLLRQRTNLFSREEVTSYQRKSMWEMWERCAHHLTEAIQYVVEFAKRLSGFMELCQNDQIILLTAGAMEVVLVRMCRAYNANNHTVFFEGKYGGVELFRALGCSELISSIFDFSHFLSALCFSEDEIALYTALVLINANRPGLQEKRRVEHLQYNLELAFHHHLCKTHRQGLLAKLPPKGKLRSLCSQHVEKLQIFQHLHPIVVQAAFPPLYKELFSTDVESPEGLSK
#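 Luminescence from a UAS-regulated Photinus luciferase reporter in stably transfected Drosophila Schneider cells is measured; decreased signal marks ROR gamma inhibition. Fusion expression is induced by 700 uM copper sulfate for 20 hr.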
# 12-LOX inh = Primary qHTS assay for inhibitors of human arachidonate 12S-lipoxygenase (ALOX12): Round 2; Polyunsaturated fatty acid lipoxygenase ALOX12 (Homo sapiens), P18054; purified 12hLO, xylenol orange hydroperoxide absorbance; Potency, µM (highest dose often 108 µM), inactives show top-dose activity change, negative = inhibition, usual class: inhibitors; 580,000 compounds, 1.1% hits; AID 1671190, 2021
#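 Purified human 12hLO at 150 nM in 25 mM Hepes, 0.01% Triton X-100, pH 7.0, preincubated 15 min at room temperature with compound. Reaction started with 40 uM arachidonic acid, 30 min at room temperature. Hydroperoxide measured by Fe-xylenol orange, 573/405 nm absorbance ratio.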
# TDP1 cell CPT = qHTS for Inhibitors of human tyrosyl-DNA phosphodiesterase 1 (TDP1): qHTS in cells in presence of CPT | Potency, µM (titrated, usually from 46.2 µM), for inactives: at the top dose activity change, negative = growth inhibition, most hits filed as inhibitors | chicken DT40 Tdp1-/-;hTDP1 cells + 20 nM CPT, ATP luminescence, 48 h | 420,000 compounds, 12% hits; also: nearly all actives have a fitted effect of over 55% in size
#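 Cell growth measured by CellTiter-Glo luminescence after a minimum 48 h, 37 C compound exposure with 20 nM CPT in Tdp1-knockout DT40 cells stably expressing hTDP1, seeded 400/well; qHTS titration format.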
# TDP1 cell noCPT = qHTS for Inhibitors of human tyrosyl-DNA phosphodiesterase 1 (TDP1): qHTS in cells in absence of CPT | DT40 Tdp1-/- hTDP1 cells, no CPT, ATP luminescence, 48 h | Potency, µM (series often up to 46.2 µM), inactives show at the top dose activity change, negative = growth inhibition, hits mostly inhibitors | 420,000 compounds, 15% hits; also: nearly all actives have a fitted effect of over 55% in size
#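 Readout: luminescence from CellTiter-Glo after 30 min in the dark at RT. Cells: DT40 Tdp1-/- with stable hTDP1, 400/well. Exposure: compounds alone, ≥48 hr, 37 °C.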
# ELG1 repair inh = qHTS screen for small molecules that inhibit ELG1-dependent DNA repair in human embryonic kidney (HEK293T) cells expressing luciferase-tagged ELG1 | AID 504467, 2011 | Potency, µM (titrated, usually from 46.1 µM), without a hit: at the highest dose activity change, negative = inhibition, most hits filed as inhibitors | HEK293T ELG1-luciferase reporter, luminescence, 16 h; DNA damage induced by 5-fluorouridine | 330,000 compounds, 2.3% hits; also: nearly all actives have a fitted effect of over 55% in size
#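 5-Fluorouridine DNA damage + compound/DMSO, 2,000 cells/well, 16 h, 37 °C/5% CO2. ONE-Glo, 30 min RT, luminescence. Readout = decrease in reporter signal.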
# VP16 counter = VP16 counterscreen qHTS for inhibitors of ROR gamma transcriptional activity. Drosophila S2 Gal4-VP16 UAS-luciferase, luminescence, 20 h. Potency, µM (doses to about 53.6 µM), without a hit: at the highest dose activity, negative = inhibition, hits mostly inhibitors. 310,000 compounds, 3.5% hits;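 also: Gal4-VP16 expression switched on by copper sulfate through the metallothionein promoter; nearly all actives have a fitted effect of over 50% in size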
# * hit, by the source's call; ? = inconclusive; / = no result shown; [ ] = dose if it differs, or a comment. In the library only some 15% were active in any assay of this set; here they are far more common. Calls follow the shape of the dose curve; as a rule, active = well fitted curve in the direction sought with a large enough effect; inconclusive = small, poorly fitted or top-dose-only effect, or another doubt; inactive = no such curve, though single readings can be large; an effect the other way counts as inactive or inconclusive. % is scaled to controls: 0 for no effect and ±100 for the full control effect; potency is read from the fitted curve at half-maximal effect.
SMILES,RORg inh,12-LOX inh,TDP1 cell CPT,TDP1 cell noCPT,ELG1 repair inh,VP16 counter
CC(=O)Nc1ccc(C(=O)N2CCc3cc4c(cc3C2C)OCCCO4)cc1 (centres undefined),11.5%,-5.9%,?,18.4µM*,-5.0%,-3.3%
O=C(COc1ccc(Cl)cc1)N(Cc1ccccc1)c1ccccn1,32.8%,-18.0%,-7.0%,-15.9%,0.1%,-3.1%
CC1CCN(CC(O)COc2ccc(F)cc2)CC1 (centres undefined),13.1%,-1.7%,1.5%,-16.8%,6.4%,4.1%
Cc1ccc2nc(SCC(=O)Nc3ccccc3C(=O)Nc3ccc4c(c3)OCO4)[nH]c2c1,/,1.8%,/,/,/,/
O=c1c(Cl)c(N2CCN(Cc3ccccc3)CC2)cnn1Cc1ccc(Cl)cc1,/,-17.3%,/,/,/,/
N#Cc1ccc(C23CC4(C2)[C@H](CN(Cc2ccc(C(F)(F)F)cc2)[C@@H]4c2ccccc2)C3c2ccc(C(F)(F)F)cc2)cc1 (some centres undefined),-10.6%,40.3%,?,20.6µM*,10.3%,-6.6%
C=C1/C=C(\C)C(C)(O)CC(O)CC(=O)C(O)C(O)C(C)CC(C)OC(=O)/C(C)=C/CC/C=C/C(OC)C(O)CC(C)C1 (centres undefined),/,/,?,?,14.6µM*,/
COc1ccc2cc(C(=O)C3CCCN(Cc4cnc(N5CCOCC5)s4)C3)ccc2c1 (centres undefined),6.9%,-22.1%,?,18.4µM*,?,-2.5%
Cc1c(C(=O)C(=O)N2CCN(C)CC2)c2ccccc2n1C,-1.0%,7.3%,-6.9%,9.2%,12.4%,-15.0%
COc1cccc(N2CCN(c3ccc4nnc(CCC(=O)Nc5cccc(C(C)=O)c5)n4n3)CC2)c1,-18.9%,-7.1%,16.4µM*,?,16.9%,3.4%
Cc1cccc(OCc2nnc(SCC(=O)Nc3ccc(C)c(C)c3)o2)c1,-23.9%,6.1%[57.4 µM],-4.2%,1.0%,-2.5%,-19.2%
CC(C)(C)NS(=O)(=O)c1ccc(N2C(=O)c3ccccc3C2=O)cc1,22.9%,1.2%,-13.9%,-0.5%,-11.3%,-26.9%
CC(C)CNC(=O)C1COC2(CCC(C)CC2)N1C(=O)c1cccc([N+](=O)[O-])c1 (centres undefined),/,50.6%,/,/,/,/
Cc1nc(C)c(C(=O)Nc2ncc([N+](=O)[O-])s2)o1,7.94µM*,?,?,?,?,?
Cc1c(C(=O)c2no[n+]([O-])c2C(=O)c2cnn(C)c2C)cnn1C,10µM*,0.0%,2.59µM*,3.66µM*,-21.7%,8.91µM*
CSc1ccccc1OCc1cc(C(=O)NCCN2CCCc3ccccc32)no1,4.8%,-11.1%,?,14.6µM*,?,?
C=CCn1c(C)cc(C(=O)COC(=O)Cn2cnc3c2c(=O)n(C)c(=O)n3C)c1C,/,-10.0%,/,/,/,/
CCN=C1SC(CC(=O)Nc2ccc(C(F)(F)F)cc2)C(=O)N1CC (centres undefined),?,8.4%,-14.4%,-28.0%,0.4%,-13.1%
O=C(N/N=C/c1c[nH]c2ccccc12)c1ccccc1,/,37.7%,3.2%,-1.0%,?,/
COc1ccc(N2CCN(c3ncnc4onc(-c5ccc(F)cc5)c34)CC2)cc1,/,-17.8%,?,?,/,/
COc1ccccc1-c1nc2n(n1)C(c1ccccc1Cl)C(C(=O)Nc1cccnc1)=C(C)N2 (centres undefined),/,-5.2%,?,20.6µM*,/,/
CCOC(=O)CCc1c(C)c2ccc(OCC(=O)N(CC)CC)c(C)c2oc1=O,?,16.3%,3.3%,?,18.4µM*,?
Cc1nc(Nc2nc3ccccc3o2)nc(C)c1C(=O)Nc1cccc(C(F)(F)F)c1,/,131.5%,/,/,/,/
Cc1ccc(-c2nn(-c3ccccc3)cc2/C=N/n2c(-c3ccncc3)n[nH]c2=S)cc1,-8.6%,?,8.5%,?,?,-4.4%
CCOC(=O)N1CCN(C(=S)NC(=O)c2cc(Br)ccc2Cl)CC1,0.891µM*,-0.8%,?,?,-4.0%,5.01µM*
SMILES,RORg inh,12-LOX inh,TDP1 cell CPT,TDP1 cell noCPT,ELG1 repair inh,VP16 counter
O=[N+]([O-])c1ccc2c(c1)C=C/C2=C/c1ccccc1,/,/,12.6µM*,17.8µM*,/,/
CCCN(Cc1ccccc1)C(=O)c1ccc(CNC(N)=O)cc1,/,-4.1%,/,/,/,/
Cc1occc1C(=O)N/N=C/C1=C(N2CCOCC2)C(=C/c2ccc(Cl)cc2Cl)/CC1,/,-16.8%,5.8µM*,7.31µM*,/,/
CC(Oc1cc2oc(=O)c3c(c2cc1Cl)CCCC3)C(=O)NCCN1CCOCC1 (centres undefined),15.4%,-15.0%,?,13µM*,1.2%,-4.6%
CCCN(C(=O)Cc1nc(-c2ccc(OC)cc2)no1)c1ccccc1C,/,-23.5%,20.6µM*,?,/,/
COc1cccc(C2CC(=O)Oc3c2c(=O)[nH]c2ccccc32)c1 (centres undefined),/,-0.5%,/,/,/,/
CN(CCC#N)C(=O)CSc1ncc(-c2ccc(Cl)cc2)o1,/,-44.7%,/,/,/,/
O=C(NC(=S)Nc1cccc(Cl)c1Cl)C1CC1,2.51µM*,0.0%,13µM*,?,?,4.47µM*
CCOC(=O)C1CCN(CC(=O)Nc2ccc(S(=O)(=O)N3CCC(C)CC3)cc2)CC1,39.7%,-0.5%,?,20.6µM*,?,-2.9%
CC(C)COc1cccc(C(=O)Nc2ccc(S(=O)(=O)N3CCOCC3)cc2)c1,-18.5%,2.6%,?,?,-24.9%,-1.7%
O=C1OCC2=C1C(c1ccc3c(c1)OCO3)c1cc3c(cc1O2)OCO3 (centres undefined),/,0.5%,2.06µM*,2.31µM*,/,/
N#Cc1ccc(CN2CCC3(CC2)OCCN(CCc2ccccc2)C3=O)cc1,/,-8.2%[176 µM],/,/,/,/
COc1ccc(-c2noc([C@@H]3CCCN3C(=O)c3ccc(Cl)cc3OC)n2)cc1OC,/,25.8%,/,/,/,/
CC(O)CNc1nc2c(c(=O)n(C)c(=O)n2C)n1Cc1c(Cl)cccc1Cl (centres undefined),/,40.3%,/,/,/,/
O=C1CC(c2ccccc2)N(C(=O)CNC(=O)C2(c3ccccc3)CC2)CCCCCCN1 (centres undefined),/,30.5%,/,/,/,/
CC1(C)CC(=O)C(C2C3=C(CC(C)(C)CC3=O)Oc3c(Br)cc(Br)cc32)=C(O)C1 (centres undefined),?,?,?,18.4µM*,5.0%,?
